Source: PubChem BioAssay (Tox21)
Records with an inconclusive call do not appear. Calls of active or inactive are those of the source. Calls come from the whole dose curve; as a rule, active = well fitted activation curve with a large enough effect in the signal ratio in the repeat runs (not every such curve was filed as active); inconclusive = weak or mixed curves; inactive = flat fitted curve, though single readings scatter; the % refers to the signal ratio.

Assay: qHTS assay to identify small molecule agonists of H2AX (AID 1224845)
Settings: CHO-K1 phospho-H2AX Ser139 HTRF, 3 h; series mostly up to 154 µM; activation (H2AX phosphorylation): at the top concentration
Excerpt: National Center for Advancing Translational Sciences [NCATS]
NIH Chemical Genomics Center [NCGC]
U.S. Environmental Protection Agency [EPA]
National Institutes of Environmental Health Sciences [NIEHS]
National Toxicology Program [NTP]
U.S. Food and Drug Administration [FDA]
HTRF phospho-H2AX (Ser139) assay (Cisbio Bioassays, US) enables the quantitative detection of the histone variant H2AX when phosphorylated on serine 139. When double-stranded DNA breaks, either by ionizing radiation or endogenous physiological processes, H2AX becomes phosphorylated at Ser139. This phospho-Ser139 serves as a sensitive biomarker for the detection of such breaks, localizing the site of DNA repair. So, HTRF phospho-H2AX Ser139 is a pertinent assay to study genome stability, the cell cycle, DNA repair, and it serves as a biomarker for cancer, and to understand aging. Wild type CHO-K1 cells were used to identify the inducers of Phospho-H2AX Ser 139 from the Tox21 10K compound collections.
Tox21 Assay Protocol Summary:
The CHO-K1 cells suspended in culture medium containing 10% FBS were dispensed at 1000 cells/ 3 ul/well in 1536-well white wall/solid bottom plates (Greiner Bio-One North America, NC) using a Multidrop Combi (Thermo Fisher Scientific Inc., Waltham, MA). After the assay plates were incubated at 37C overnight, 23 nl of compounds at 15 concentrations (from 5-48 columns) or positive control (from 1 to 4 columns) were transferred to the assay plates using a Pintool station (Wako, San Diego, CA) into each well resulting in a final DMSO concentration of 0.76%. After 3hr incubation at 37C, 1 uL/well Supplemented Lysis buffer (diluted 100 fold blocking reagent in lysis buffer) (HTRF Phospho-H2A.X (S139) Assay kit from Cisbio US Inc., Bedford, MA) was added using a Flying Reagent Dispenser (FRD) (Aurora Discovery, CA). After 10sec spin at 1000 rpm in a plate centrifuge, the assay plates were incubated at room temperature for 30 min. Then followed by the addition of 1 uL/well detection buffer (containing a mixture of two antibodies, one labeled with cryptate, Anti pH2AX (S139)-K and another labeled with d2, Anti H2AX-d2) using FRD. After incubation at room temperature for 24 hr, the time resolved fluorescence at excitation 320 nm and emissions at 665 nm and 620 nm was measured using an Envision plate reader (PerkinElmer, Waltham, MA).
% is set by controls: 0 for no effect and ±100 for the full control effect; potency is the fitted concentration of half-maximal effect.

| Structure (SMILES) | activation (H2AX phosphorylation) | Potency |
| --- | --- | --- |
| CN(C)CCCCCCN(C)C | 0.0954% (inactive) | – |
| C=CCOCC(O)CO (stereo not given) | 1.33% (inactive) | – |
| CCCc1ncc(C[n+]2ccccc2C)c(N)n1 | 0.423% [at 70.9 µM] (inactive) | – |
| O=C(O)CNC(=O)c1ccccc1 | -2.05% [at 70.9 µM] (inactive) | – |
| O=S(=O)(O)c1cccc2c(S(=O)(=O)O)cccc12 | 0.835% (inactive) | – |
| FB(F)F | -1.07% (inactive) | – |
| Cc1ccc(C(=O)Nc2ccc(S(=O)(=O)O)c3cc(S(=O)(=O)O)cc(S(=O)(=O)O)c23)cc1NC(=O)c1cccc(NC(=O)Nc2cccc(C(=O)Nc3cc(C(=O)Nc4ccc(S(=O)(=O)O)c5cc(S(=O)(=O)O)cc(S(=O)(=O)O)c45)ccc3C)c2)c1 | -2% [at 70.9 µM] (inactive) | – |
| CC(C)=CCC/C(C)=C/C#N | -0.871% (inactive) | – |
| C[N+](C)(C)CCCCCCCCCC[N+](C)(C)C | -1.19% [at 70.9 µM] (inactive) | – |
| CC(C)(CCC(=O)O)C(=O)O | -0.959% (inactive) | – |
| NC(=O)Cc1cccc2ccccc12 | 1.44% (inactive) | – |
| CCCCCCCCCC[N+](C)(C)[O-] | -0.116% (inactive) | – |
| CC(N)C12CC3CC(CC(C3)C1)C2 (stereo not given) | 0.136% [at 70.9 µM] (inactive) | – |
| CCCCN(CCC(=O)OCC)C(C)=O | -0.915% (inactive) | – |
| CCN[C@H]1C[C@H](C)S(=O)(=O)c2sc(S(N)(=O)=O)cc21 | 0% [at 70.9 µM] (inactive) | – |
| OCCc1ccccn1 | -2.14% (inactive) | – |
| CC1=NS(=O)(=O)c2cc(Cl)ccc2N1 | 0.751% [at 70.9 µM] (inactive) | – |
| Cc1onc(-c2c(Cl)cccc2Cl)c1C(=O)Cl | -1.3% [at 70.9 µM] (inactive) | – |
| O=C1CCCCCCCCCCCCCCO1 | 1.67% (inactive) | – |
| CCC(C(=O)NC(=O)NC(C)=O)c1ccccc1 (stereo not given) | 0.0984% [at 70.9 µM] (inactive) | – |

| Structure (SMILES) | activation (H2AX phosphorylation) | Potency |
| --- | --- | --- |
| CCC(C)(CCCC(C)C)OC(C)=O (stereo not given) | 3.03% (inactive) | – |
| CC1=CCC(O)(C(C)C)CC1 (stereo not given) | -1.93% (inactive) | – |
| CCOC(=O)OC(C)OC1=C(C(=O)Nc2ccccn2)N(C)S(=O)(=O)c2ccccc21 (stereo not given) | -1.45% [at 70.9 µM] (inactive) | – |
| O=C(CO)[C@@H](O)[C@H](O)[C@H](O)CO | -2.5% (inactive) | – |
| O=C(O)CCSCCC(=O)O | -1.47% (inactive) | – |
| CC(C)CCCO | -0.16% (inactive) | – |
| CCCCCCC#CC(=O)OC | 0.105% (inactive) | – |
| CC(CO)(CO)[N+](=O)[O-] | 0.325% (inactive) | – |
| NC(CCC(=O)O)C(=O)O (stereo not given) | -3.77% (inactive) | – |
| C[N+]12CCC(CC1)C(OC(=O)C(O)(c1ccccc1)c1ccccc1)C2 (stereo not given) | 0.76% [at 70.9 µM] (inactive) | – |
| N[C@@H](CCC(=O)O)C(=O)O | -1.06% (inactive) | – |
| Nc1ccn([C@@H]2O[C@H](CO)[C@@H](O)[C@@H]2O)c(=O)n1 | – | 20.1 µM (active) |
| CC[C@H]1OC(=O)[C@H](C)[C@@H](O[C@H]2C[C@@](C)(OC)[C@@H](O)[C@H](C)O2)[C@H](C)[C@@H](O[C@@H]2O[C@H](C)C[C@H](N(C)C)[C@H]2O)[C@](C)(OC)C[C@@H](C)C(=O)[C@H](C)[C@@H](O)[C@]1(C)O | -1.28% (inactive) | – |
| CC(=O)N1C[C@H](O)C[C@H]1C(=O)O | -1.43% [at 70.9 µM] (inactive) | – |
| CCN[C@@H]1C[C@H](N)[C@@H](OC2OC(CN)=CCC2N)[C@H](O)[C@H]1O[C@H]1OC[C@](C)(O)[C@H](NC)[C@H]1O (stereo not given in full) | -3.19% [at 0.582 µM] (inactive) | – |
| CN1CC(=O)N/C1=N/C(=O)Nc1cccc(Cl)c1 | -2.38% [at 70.9 µM] (inactive) | – |
| COc1cc(C(=O)NCc2ccc(OCCN(C)C)cc2)cc(OC)c1OC | 0.354% [at 70.9 µM] (inactive) | – |
| O=C(O)CNC(=O)c1ccc(CO)o1 | 1.88% (inactive) | – |
| C1CCC2=NCCCN2CC1 | -1.53% (inactive) | – |
| [Ca+2] | -0.49% (inactive) | – |
